# AmpC inh detg – AmpC beta-lactamase inhibition with detergent present; P00811; AmpC hydrolysis of nitrocefin, absorbance 480 nm, 0.01% Triton; Potency, µM (titrated, usually from 114 µM), inactives show at the top dose activity change, negative = inhibition, actives largely listed as inhibitors; actives 0.041% (n = 370,000); AID 485294;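 also: 0% = no-compound wells and -100% = no-enzyme wells; nearly all actives have a fitted effect of over 25% in size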
# Target sequence (P00811 whole entry, looked up): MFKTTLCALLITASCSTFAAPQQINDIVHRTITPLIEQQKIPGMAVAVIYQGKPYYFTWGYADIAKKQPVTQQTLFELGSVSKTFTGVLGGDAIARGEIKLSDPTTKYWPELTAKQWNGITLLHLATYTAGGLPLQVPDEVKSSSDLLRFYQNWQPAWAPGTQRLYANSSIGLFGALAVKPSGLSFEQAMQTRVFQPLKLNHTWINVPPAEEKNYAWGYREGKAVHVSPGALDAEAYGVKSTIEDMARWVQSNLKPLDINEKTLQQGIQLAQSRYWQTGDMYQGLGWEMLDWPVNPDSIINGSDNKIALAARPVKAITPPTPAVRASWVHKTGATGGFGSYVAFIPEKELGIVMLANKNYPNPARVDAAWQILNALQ
#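 AmpC (5.3 nM in the dispensed reagent) in 20 mM phosphate pH 7.0 with 0.01% (detergent screen) or 0.0001% Triton X-100 was preincubated with compounds for 15 min at room temperature. Nitrocefin was then added from an 800 uM solution, and hydrolysis was followed at 480 nm.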
# AmpC no deterg – blocks E. coli AmpC beta-lactamase in detergent-free assay; AID 485341; actives 0.52% (n = 330,000); P00811; AmpC nitrocefin hydrolysis, absorbance 480 nm, 0.0001% Triton; Potency, µM (titrated, usually from 57.1 µM), for inactives: at the top dose activity change, negative = inhibition, usual class: inhibitors;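 also: plate controls were no compound for no effect and no enzyme for full effect; nearly all actives have a fitted effect of over 20% in size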
#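 AmpC (5.3 nM in the dispensed reagent) in 20 mM phosphate pH 7.0 with 0.01% (detergent screen) or 0.0001% Triton X-100 was preincubated with compounds for 15 min at room temperature. Nitrocefin was then added from an 800 uM solution, and hydrolysis was followed at 480 nm.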
# Pf growth 96h – P. falciparum growth inhibition at 96 hour, primary screen for plastid delayed-death inhibitors | P. falciparum luciferase reporter growth, 96 h | Potency, µM (top dose mostly 28.7 µM), for the others: at the top dose activity change, negative = inhibition, actives largely listed as inhibitors | actives 6.9% (n = 320,000); also: % is scaled to controls: 0 for no effect and ±100 for the full control effect
#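 Delayed-death screen, second-generation endpoint: infected erythrocytes, 2% hematocrit, 0.05% parasitemia final; 96 hours at 37 C, 5% CO2; luciferase detection reagent; luminescence decrease equals reduced growth.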
# Sm TGR block – blocks Schistosoma mansoni thioredoxin glutathione reductase | Q962Y6 | purified TGR, DTNB reduction, TNB absorbance 405 nm | Potency, µM (doses to about 114 µM), inactives show top-dose activity change, negative = inhibition, hits mostly inhibitors | actives 3% (n = 360,000) | AID 485364; also: % is scaled to controls: 0 for no effect and ±100 for the full control effect; nearly all actives have a fitted effect of over 60% in size
#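 Kinetic colorimetric format: TGR-catalysed, NADPH-driven DTNB reduction monitored via TNB absorbance. Enzyme dispensed at 20 nM; compound exposure 15 min at room temperature before reaction start.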
# Pf growth 48h – P. falciparum growth inhibition at 48 hours (one generation). P. falciparum luciferase growth in erythrocytes, 48 h. Potency, µM (top dose mostly 28.7 µM), inactives show at the highest dose activity change, negative = inhibition, actives largely listed as inhibitors. actives 5.9% (n = 310,000); also: % is scaled to controls: 0 for no effect and ±100 for the full control effect
#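 Read-out is firefly luciferase luminescence from an integrated reporter in P. falciparum, so falling signal marks reduced parasite growth. Infected erythrocytes were at 2% hematocrit and 0.1% parasitemia (final) in Albumax-supplemented RPMI 1640.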
# SARS PLpro yeast – blocks SARS-CoV papain-like protease in a yeast assay; S. cerevisiae expressing SARS-CoV PLpro, growth rescue; Potency, µM (top dose mostly 32.9 µM), for the others: top-dose activity, positive = growth rescue, hits mostly activators; actives 0.19% (n = 330,000); AID 485353; calls by dose curve; also: 0% is about no effect; nearly all actives have a fitted effect of over 55% in size
# * hit, by the source's call; ? = inconclusive; . = no result shown; [ ] = another dose, or the depositor's remark. Hits are enriched below; roughly 12% of the tested compounds scored in any of these assays. Unless noted, calls follow the shape of the dose curve; as a rule, active = well fitted curve in the direction sought with a large enough effect; inconclusive = small, poorly fitted or top-dose-only effect, or another doubt; inactive = no such curve, though single readings can be large; an effect the other way counts as inactive or inconclusive. Potency is read from the fitted curve at half-maximal effect.
SMILES,AmpC inh detg,AmpC no deterg,Pf growth 96h,Sm TGR block,Pf growth 48h,SARS PLpro yeast
OC(c1ccc(F)cc1)C(CN1CCOCC1)c1ccccc1 (stereo not drawn),-1%,-3%,10µM*,-2%,12µM*,1%
COc1ccc2[nH]c3c(c2c1)CCN1C(=O)C(CC(=O)NC/C=C(\C)CCC=C(C)C)C[C@H](C(=O)N2CCOCC2)[C@@]31CCC1CCCC1 (stereo partly drawn),.,-5%,.,.,.,27%
N#Cc1ccccc1COC(=O)c1cccc(S(=O)(=O)N2CCCC2)c1,.,-10%,.,.,.,0%
Cc1ccc(S(=O)(=O)N2CCCc3cc(NS(=O)(=O)c4cc(F)ccc4F)ccc32)cc1,4%,.,.,6%,.,.
CCCN(CC(=O)Nc1ccccc1C)C(=O)/C=C/c1cccs1,-16%,-8%,31%,0%,17%,14%
O=[N+]([O-])c1ccc(C[n+]2cc(-c3ccccc3)n3c2CCCCC3)cc1,4%,12%,-84%,1%,5.2µM*,-1%
O=C(CSc1nc2ccccc2nc1Cc1ccc(Cl)cc1)N1CCCc2ccccc21,22%,.,.,-3%,.,.
COc1ccc(S(=O)(=O)N2CCN(c3ccccn3)CC2)c(OC)c1,0%,41%,4.7µM*,9%,16%,-1%
CCCN1C(=O)/C(=N\OCC(=O)NC23CC4CC(CC(C4)C2)C3)c2ccccc21,0%,-32%,?,-5%,15µM*,10%
COc1ccc(OC)c(CNC(=O)c2ccc(-c3nc(CSc4ccccc4)c(C)o3)cc2)c1,3%,.,.,-2%,.,.
O=C(COc1ccccc1)Nc1ccc(Cl)cc1Cl,2%,-22%,137%,0%,118%,-2%
CC12CN3CC(C)(CN(C1)C3c1cc3ccccc3[nH]1)C2=O (stereo not drawn),?,-12%,1µM*,3%,22%,0%
CCN(C(=O)c1cn(-c2ccc(OC)cc2)c(=O)c2ccccc12)c1cccc(Cl)c1,-3%,.,.,-7%,.,.
Cc1cc2oc(=O)cc(CN3CCCCC3C)c2cc1C(C)C (stereo not drawn),-9%,-26%,?,-2%,15µM*,1%
COc1ccc(-n2cc(CN(C)C(C)c3ccncn3)c(-c3cccc(F)c3)n2)cc1 (stereo not drawn),-7%,154%,8%,-15%,10µM*,-1%
CCN(CC)c1ccc(CC2C(=O)N(C)C(=O)N(C)C2=O)cc1,-8%,-11%,15%,14µM*,?,6%
c1cncc(-c2csc(NCc3ccco3)n2)c1,-1%,-18%,?,2%,.,-12%
COCC(C)NC(=O)COc1ccc(Cl)cc1Cl (stereo not drawn),-4%,-2%,?,-3%,?,-2%
OC(COCC1COc2ccccc2O1)CN1CCN(c2ccccc2F)CC1 (stereo not drawn),-2%,70%,7.4µM*,-7%,31%,1%
CC(=O)N(C)c1ccc(OCC(O)Cn2c(C)nc3ccccc32)cc1 (stereo not drawn),1%,27%,?,-9%,?,1%
CC(=O)c1ccc(NC(=S)Nc2cccc(Cl)c2C)cc1,-11%,-20%,-16%,35µM*,16%[5.75 µM],-1%
Cc1ccc(NC(=O)CSc2nccn2Cc2ccco2)cc1Cl,2%,.,.,-10%,.,.
CN1CCN(c2ccc([N+](=O)[O-])cc2NC(=O)c2ccccc2Cl)CC1,-9%,3%,?,-4%,12µM*,4%
O=C1C(C=NC2CC2)=C(O)c2ccccc21,?,-7%,13µM*,-18%,.,-5%

# Screening results (PubChem BioAssay)
